This passage reports Potency and outcome results from PubChem BioAssay (Tox21).

Assay [1] in a line: qHTS assay to identify small molecule antagonists of the thyroid receptor (TR) signaling pathway - cell viability counter screen (AID 743064). Further: nearly all actives have a fitted effect of over 50% in size. Further: potency means the concentration at half of the fitted maximal effect. A digest of the protocol: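 CellTiter-Fluor readout, 30 min at 37 °C/5% CO2, following 23.5 h incubation of GH3.TRE-Luc cells with test compound and 1 nM T3 (final).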
Assay [2] is described as follows: qHTS assay to identify small molecule antagonists of the thyroid receptor (TR) signaling pathway (AID 743065). Further: nearly all actives have a fitted effect of over 55% in size. Further: potency means the concentration at half of the fitted maximal effect. A digest of the protocol: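 Antagonism measured as loss of luciferase signal in GH3 cells stably carrying a TRE-luciferase reporter, co-treated with compound and T3 (1 nM final) for 23.5 h at 37 C. Viability was read in the same well by CellTiter-Fluor.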

Assay [3] is described as follows: qHTS assay to identify small molecule antagonists of the estrogen receptor alpha (ER-alpha) signaling pathway - cell viability counter screen (AID 743074; calls by dose curve;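 further: HEK293 cells carrying ER-alpha-UAS-bla reporter stimulated with 17beta-estradiol; nearly all actives have a fitted effect of over 45% in size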). On the technique in general: In qHTS, concentration-response curves come from the screen itself.
The target of assay [4] is Estrogen receptor (Homo sapiens) (UniProt P03372). Put plainly: qHTS assay to identify small molecule agonists of the estrogen receptor alpha (ER-alpha) signaling pathway (AID 743075; calls by dose curve).
The nature of assay [5]: qHTS assay to identify small molecule antagonists of the estrogen receptor alpha (ER-alpha) signaling pathway using the BG1 cell line (AID 743080; calls by dose curve;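 further: BG1 cells stimulated with 17beta-estradiol alongside compound; nearly all actives have a fitted effect of over 25% in size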; further: potency means the concentration at half of the fitted maximal effect). The gist of the method: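 Quantitative HTS on the Tox21 10K library: BG1 cells with endogenous ER-alpha and ERE-luciferase reporter, 17beta-estradiol stimulation, 21.5 h compound exposure, luminescence endpoint with parallel fluorescence cytotoxicity counter-read.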

Assay [6] in a line: qHTS assay to identify small molecule antagonists of the estrogen receptor alpha (ER-alpha) signaling pathway using the BG1 cell line - cell viability counter screen (AID 743081).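 Further: compound given together with 17beta-estradiol as the ER stimulus; nearly all actives have a fitted effect of over 45% in size.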
Assay [7] has as its system thyroid hormone receptor (rat, GH3 cells). Put plainly: qHTS assay to identify small molecule agonists of the thyroid receptor (TR) signaling pathway (AID 743066; calls by dose curve).
For assay [8], the target named is Estrogen receptor (Homo sapiens) (UniProt P03372). Put plainly: qHTS assay to identify small molecule antagonists of the estrogen receptor alpha (ER-alpha) signaling pathway (AID 743069; active means well fitted curve in the direction sought with a large enough effect in the signal ratio in the repeat runs, not every such curve was filed as active; the % refers to the signal ratio; further: potency means the concentration at half of the fitted maximal effect). A digest of the protocol: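 Compound effects are measured against 17beta-estradiol stimulation in HEK293 cells with a UAS-controlled beta-lactamase reporter for ER-alpha. Exposure lasts 18 hr at 37C; LiveBLAzer B/G FRET substrate follows for 2 hr at room temperature.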

Assay [9] has the same target. Put plainly: qHTS assay to identify small molecule agonists of the estrogen receptor alpha (ER-alpha) signaling pathway using the BG1 cell line (AID 743079). Further: nearly all actives have a fitted effect of over 20% in size. As to conditions: BG1Luc4E2 cells, ERE-luciferase agonist, 22 h; activation: at 70.3 µM (top of the series).
A further assay addresses Aromatase (Homo sapiens) (UniProt P11511). Put plainly: qHTS assay to identify aromatase inhibitors (AID 743083). Further: nearly all actives have a fitted effect of over 55% in size. Further: potency means the concentration at half of the fitted maximal effect.

SMILES strings stand for the structures. Results filed as inconclusive are left out. The source made the active and inactive calls. Unless noted, the call rests on the fitted dose curve; in most records, active means well fitted curve in the direction sought with a large enough effect in the repeat runs; inconclusive means weak or mixed curves; inactive means no such curve, though single readings can be large; an effect the other way counts as inactive or inconclusive.

Sequence of Aromatase (Homo sapiens) (P11511 whole entry, looked up): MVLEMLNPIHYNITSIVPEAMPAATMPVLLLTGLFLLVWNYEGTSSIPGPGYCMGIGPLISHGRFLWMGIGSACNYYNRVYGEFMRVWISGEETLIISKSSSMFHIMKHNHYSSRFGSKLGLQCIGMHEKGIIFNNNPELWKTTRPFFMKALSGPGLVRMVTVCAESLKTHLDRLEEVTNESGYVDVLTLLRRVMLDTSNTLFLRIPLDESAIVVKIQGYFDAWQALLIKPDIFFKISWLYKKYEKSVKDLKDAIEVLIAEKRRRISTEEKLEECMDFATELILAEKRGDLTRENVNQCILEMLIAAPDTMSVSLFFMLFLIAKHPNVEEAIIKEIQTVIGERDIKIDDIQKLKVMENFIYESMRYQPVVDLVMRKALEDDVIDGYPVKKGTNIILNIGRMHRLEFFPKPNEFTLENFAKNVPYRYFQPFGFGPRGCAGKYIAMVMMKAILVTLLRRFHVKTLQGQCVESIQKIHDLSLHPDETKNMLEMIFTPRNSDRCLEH
Sequence of Estrogen receptor (Homo sapiens) (P03372 whole entry, looked up): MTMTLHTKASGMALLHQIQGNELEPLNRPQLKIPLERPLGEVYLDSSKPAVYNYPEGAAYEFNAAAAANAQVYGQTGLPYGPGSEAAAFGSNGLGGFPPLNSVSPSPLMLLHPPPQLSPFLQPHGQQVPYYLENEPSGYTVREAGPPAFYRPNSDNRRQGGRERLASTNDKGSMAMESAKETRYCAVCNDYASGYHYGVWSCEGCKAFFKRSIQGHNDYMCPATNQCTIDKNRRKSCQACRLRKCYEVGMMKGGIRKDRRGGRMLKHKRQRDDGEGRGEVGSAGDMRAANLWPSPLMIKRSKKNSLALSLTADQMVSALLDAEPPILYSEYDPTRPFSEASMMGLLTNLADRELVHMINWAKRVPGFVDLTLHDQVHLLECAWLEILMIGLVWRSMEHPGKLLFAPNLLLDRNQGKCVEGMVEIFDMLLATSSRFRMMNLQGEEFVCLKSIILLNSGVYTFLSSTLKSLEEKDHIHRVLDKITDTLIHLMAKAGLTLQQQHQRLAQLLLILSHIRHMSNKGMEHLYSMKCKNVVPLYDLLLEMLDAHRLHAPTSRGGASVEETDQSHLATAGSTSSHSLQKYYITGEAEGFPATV

`CC1(CN2CCC(n3c(=O)[nH]c4ccccc43)CC2)OCc2ccccc2-n2cccc21` (stereo not given): the figures for the Potency in [1], in assay [2] and in assay [5] were 29.8 µM (active), 26.6 µM (active) and 29.8 µM (active), respectively. Moreover, the Potency result in assay [3], in [4] and in assay [6] was “inactive” throughout.
On to `Cc1ccc2c(Br)cc(Br)c(O)c2n1`, for which the Potency in assay [1] was 26.6 µM (active); in assay [2], 18.8 µM (active). The Potency entry in assay [3] and in assay [6] was “inactive” throughout.
Turning to `Cc1ccccc1N=C(N)Nc1ccccc1C`, the Potency entry in assay [1], in [8], in assay [3], in assay [4], in [9] and in assay [5] was “inactive” throughout. Moreover, the Potency entry with Aromatase (Homo sapiens) was “inactive”. Besides, the molecule was classed as inactive in assay [7].
On to `COc1cc(C(=O)NCCCCCC(=O)O)cc(OC)c1OC`, for which the Potency result in assay [1], in assay [8], in assay [3], in [4], in [9] and in assay [5] was “inactive” each time. Also, the Potency entry (in assay [6]; with Aromatase (Homo sapiens)) was “inactive” in each case. Further, in assay [7], the outcome was inactive.
Regarding `CCC(C)COC(=O)CC(C)C` (stereo not given), the Potency result in assay [1], in assay [8], in [3], in assay [4], in assay [9] and in [5] was “inactive” each time. Moreover, the Potency result (in assay [6]; in the assay with Aromatase (Homo sapiens)) was “inactive” in each case. For the same molecule, the outcome in assay [7] was inactive.
On to `O=C(OCC(O)CO)c1ccccc1Nc1ccnc2cc(Cl)ccc12` (stereo not given), for which the Potency entry in [1], in assay [3], in [4], in assay [9], in assay [5] and in assay [6] was “inactive” in each case. In the assay with Aromatase (Homo sapiens), the Potency entry is “inactive”. Also, the call in assay [7] was inactive.
Turning to `Cc1ccc(C(C)(C)O)cc1`, the Potency result in [1], in assay [8], in assay [3], in assay [4], in assay [9] and in [5] was “inactive” throughout. Moreover, the Potency entry (in [6]; with Aromatase (Homo sapiens)) was “inactive” throughout. Moreover, the molecule was classed as inactive in assay [7].
For `CN1C(=O)N(c2ccccc2Br)Cc2cnc(Nc3ccc4c(c3)OCC(CO)O4)nc21` (stereo not given), the Potency was 54.5 µM (active) in assay [1] and 2.75 µM [cytotoxic] (active) in assay [8]. Further, the molecule was called inactive in assay [7].
In the case of `NCCNCCO`, the Potency result in assay [1], in [8], in assay [3], in assay [4], in assay [9] and in [5] was “inactive” throughout. Also, the Potency result (in assay [6]; with Aromatase (Homo sapiens)) was “inactive” in each case. In assay [7], the molecule was called inactive.
As for `CCOc1ccc(Cc2nccc3cc(OCC)c(OCC)cc23)cc1OCC`, the Potency entry (in assay [1]; in assay [3]; in assay [4]; with Aromatase (Homo sapiens)) was “inactive” each time. Besides, the result in assay [7] was inactive. Further, the Potency in assay [5] was 11.4 µM (active).
Consider `Oc1c(I)cc(I)c2cccnc12`, for which the Potency entry (in [1]; in assay [4]; in [9]; in assay [6]; in the assay with Aromatase (Homo sapiens)) was “inactive” throughout. Further, the Potency in assay [8] is 6.01 µM [cytotoxic] (active).
For the molecule `COc1ccccc1N1CCN(CC(O)COc2cccc3ccccc23)CC1` (stereo not given), the Potency in assay [1] is 26.6 µM (active). Further, in [7], the molecule was classed as inactive. Further, the Potency entry (in assay [3]; in [6]; with Aromatase (Homo sapiens)) was “inactive” in each case.
With `CO/N=C(/C(=O)N[C@@H]1C(=O)N2C(C(=O)O)=C(COC(N)=O)CS[C@H]12)c1ccco1`, the Potency entry (in assay [1]; in [3]; in assay [6]; with Aromatase (Homo sapiens)) was “inactive” in each case. Further, the molecule was called inactive in assay [7].
On to `C=C1c2cccc(O)c2C(O)=C2C(=O)[C@]3(O)C(O)=C(C(N)=O)C(=O)[C@@H](N(C)C)[C@@H]3[C@@H](O)[C@H]12`, for which the Potency entry in assay [2], in assay [8], in [3], in [4], in assay [9] and in assay [5] was “inactive” each time. In addition, the Potency entry (in assay [6]; with Aromatase (Homo sapiens)) was “inactive” each time. Besides, the molecule was called inactive in assay [7].
With `CCCCCCCC/C=C\CCCCCCCCCCCC(=O)O`, the Potency result in assay [1], in assay [8], in assay [3], in assay [4], in assay [5] and in assay [6] was “inactive” in each case. For the same molecule, the Potency result in the assay with Aromatase (Homo sapiens) was “inactive”.
Consider `CN1CCCC(CC2c3ccccc3Sc3ccccc32)C1` (stereo not given), for which, in assay [1], the Potency was 9.02 µM (active). Further, the Potency result in [8], in assay [3], in assay [4], in [9], in assay [5] and in assay [6] was “inactive” in each case. In the assay with Aromatase (Homo sapiens), the Potency result is “inactive”.
Turning to `Nc1nnc(-c2ccc([N+](=O)[O-])o2)o1`, the Potency in assay [1] is 61.1 µM (active); with Aromatase (Homo sapiens), 48.6 µM (active). In addition, the Potency result in [8], in assay [3] and in assay [4] was “inactive” each time.
`Cc1cscn1`: the Potency entry in assay [2], in assay [8], in [3], in assay [4], in [9] and in assay [5] was “inactive” throughout. Besides, the Potency result (in assay [6]; in the assay with Aromatase (Homo sapiens)) was “inactive” throughout. Also, the result in assay [7] was inactive.
